From PubChem BioAssay AID504332 (National Center for Advancing Translational Sciences (NCATS), 2011)
Where “and” joins values, the source holds several entries; their conditions need not be identical. Equal entries are not always repeated. The campaign covered roughly 350,000 compounds. About 31,000 (8.9%) were called active. Another 15% or so got no clear call; they are omitted. Calls follow the shape of the dose curve; as a rule, active = well fitted inhibition curve with a large enough effect; inconclusive = small, poorly fitted or top-dose-only effect; inactive = no such curve, though single readings can be large or run the other way. Shown is part of a subset that was picked to be rich in actives. Some compounds were tested as several samples or in several runs, with calls that do not always agree.
% is scaled to controls: 0 for no effect and ±100 for the full control effect; potency is read from the fitted curve at half-maximal effect.
Also: nearly all actives have a fitted effect of over 75% in size.

What follows are compounds tested against Histone-lysine N-methyltransferase EHMT2 (Homo sapiens) (UniProt Q96KQ7) (assay: qHTS Assay for Inhibitors of Histone Lysine Methyltransferase G9a). Settings: G9a H3K9 monomethylation, AlphaScreen, 2 h; series mostly up to 59 µM; activity, negative = inhibition: at the top concentration.
Chain of Histone-lysine N-methyltransferase EHMT2 (Homo sapiens) (Q96KQ7 913-1193 limits assumed): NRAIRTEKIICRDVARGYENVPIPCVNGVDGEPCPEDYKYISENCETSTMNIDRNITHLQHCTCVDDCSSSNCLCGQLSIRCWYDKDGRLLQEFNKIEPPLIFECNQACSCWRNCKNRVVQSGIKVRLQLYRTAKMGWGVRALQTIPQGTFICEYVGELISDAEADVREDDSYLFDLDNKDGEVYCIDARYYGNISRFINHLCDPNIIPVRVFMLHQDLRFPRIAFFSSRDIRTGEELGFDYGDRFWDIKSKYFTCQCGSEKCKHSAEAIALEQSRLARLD
Procedure, shortened: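 Enzyme 20 nM + cpd, 15 min RT; add b-H3K9 pep 500 nM / SAM 20 uM; 2 h RT; anti-H3K9me1 Ab 0.5 ug/mL + SA donor / anti-rabbit acceptor beads 20 ug/mL each, 10 min; AlphaScreen read.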
For CCN(Cc1ccccc1)Cc1c(O)ccc2c(=O)c(-c3ccc(Cl)cc3Cl)coc12, the “activity, negative = inhibition” value was -2.39% (inactive). In the case of O=C(CNC(=O)c1cccs1)N/N=C/c1cccc(Br)c1, the “activity, negative = inhibition” value is reported as 18.8% [at 102 µM] (inactive). With CC(CNC(=O)c1nnc(Cc2cccc(F)c2)o1)c1ccccc1 (configuration not stated) the “activity, negative = inhibition” value was -21.9% (inactive). With COc1ccc(CC(=O)OC(C)C(=O)Nc2ccc(S(N)(=O)=O)cc2)cc1 (configuration not stated) the “activity, negative = inhibition” value was -8.93% [at 2.33 µM] (inactive). With Cc1sc2ncnc(N3CCC(C(=O)Nc4ccc(F)cc4Cl)CC3)c2c1C the “activity, negative = inhibition” value was -22.6% [at 12.7 µM] (inactive). CCCC(NCC(=O)Nc1ccccc1C(=O)NC1CC1)c1ccccc1 (configuration not stated) was tested, and the “activity, negative = inhibition” value was -2.12% [at 102 µM] (inactive). With COCCN(C(=O)CSCc1ccc(C)cc1)c1c(N)n(CC(C)C)c(=O)[nH]c1=O the “activity, negative = inhibition” value was 19% [at 12.7 µM] (inactive). CCc1cc2c(cc(C(=O)OC)n2Cc2nc(-c3ccc(C)cc3)oc2C)s1 was tested, and the “activity, negative = inhibition” value was -24.2% (inactive). With Cc1ccc(C)c(S(=O)(=O)N2CCN(CC(=O)Nc3ccc([N+](=O)[O-])cc3)CC2)c1 the “activity, negative = inhibition” value was -2.86% (inactive). In the case of Cc1cc(C)nc(NS(=O)(=O)c2ccc(N/C=C\C(=O)c3cccs3)cc2)n1, the Potency is reported as 50.1 µM (active). For CCOc1ccc(OCC)c(NC(=O)c2cc(C)nc3c2c(C)nn3-c2cccc(Cl)c2C)c1, the “activity, negative = inhibition” value was -2.87% (inactive). For COC(=O)Cn1cc(C(=O)c2cccs2)c2ccccc21, the “activity, negative = inhibition” value was 10.8% [at 12.7 µM] (inactive). For CCS(=O)(=O)Nc1ccc(C2=NN(S(=O)(=O)c3ccc(F)cc3)C(c3ccco3)C2)cc1 (configuration not stated), the Potency was 79.4 µM (active). For O=C(O)C1CCCN1S(=O)(=O)c1ccc(Br)cc1 (configuration not stated), the activity, negative = inhibition was -11.1% [at 0.501 µM] (inactive). With CC(C)[C@@H]1NC(=O)c2cc([N+](=O)[O-])cc(I)c2NCCC[C@@H](C(=O)NC(CC(=O)O)C(N)=O)NC(=O)[C@H](CO)NC1=O (some centres not stated) the “activity, negative = inhibition” value was -1.59% [at 102 µM] (inactive). In the case of CCc1cc(C(c2ccccc2OC)N2CCOCC2)c(NC(=O)c2ccccc2)s1 (configuration not stated), the activity, negative = inhibition is reported as 7.98% [at 0.501 µM] (inactive). With COc1ccc(C[C@H](C(=O)O)N2C(=O)c3ccc(C(=O)O)cc3C2=O)cc1 the “activity, negative = inhibition” value was 8.45% [at 12.7 µM] (inactive). With CCOc1ccccc1/C=c1\sc2nc(-c3ccco3)nn2c1=O the Potency was 35.5 µM (active). In the case of O=c1c2cc(-c3ccccc3)sc2nc2n1N=C(c1cccs1)CS2, the Potency is reported as 11.2 µM (active). With O=C(NNC(=O)C1CCC1)c1ccccc1 the activity, negative = inhibition was 24.7% [at 12.7 µM] (inactive). In the case of Cc1ccc(S(=O)(=O)Nc2nc(CN3CCOCC3)nc3sc(C)c(C)c23)cc1, the “activity, negative = inhibition” value is reported as 19.1% [at 2.33 µM] (inactive). For CC(C)CC(=O)N1CCN(Cc2cccc(Cl)c2)CC1, the Potency was 22.4 µM (active). For CC1CCCN(c2nc3c(S(=O)(=O)c4ccc(C(C)C)cc4)nnn3c3ccsc23)C1 (configuration not stated), the “activity, negative = inhibition” value was 6.43% (inactive). For O=C(CNS(=O)(=O)c1ccc2c(c1)OCCCO2)N1CCN(c2ccc(F)cc2)CC1, the activity, negative = inhibition was 24.8% [at 12.7 µM] (inactive). For COc1cc(N=Cc2c(O)c3ccccc3oc2=O)c(OC)cc1Cl, the activity, negative = inhibition was 16.1% [at 0.501 µM] (inactive). For COc1cc(NC(=O)CSc2nc3nc(C)c(Cc4ccc(C)cc4)c(C)n3n2)cc(OC)c1OC, the “activity, negative = inhibition” value was 7.15% (inactive). With CC(C)(C)OC(=O)N1CCC(c2c(C(=O)NCCc3ccsc3)cnn2-c2ccc(F)cc2F)CC1 the “activity, negative = inhibition” value was -1.68% (inactive). For COCc1nnc(NC(=O)c2ccc3c(c2)OCO3)s1, the “activity, negative = inhibition” value was -43.4% [at 102 µM] (inactive). For CCc1cccc(NC(=O)CCCN2C(=O)C(c3ccccc3)Oc3cccnc32)c1 (configuration not stated), the activity, negative = inhibition was 26% [at 0.0925 µM] (inactive). With CCOC(=O)C1CN(S(=O)(=O)c2ccc(OC)cc2)c2cc(Cl)ccc2O1 (configuration not stated) the “activity, negative = inhibition” value was 34.7% [at 102 µM] (inactive). CCn1c(SCC(=O)NCc2ccco2)nnc1-c1ccc(N)cc1 was tested, and the “activity, negative = inhibition” value was 27.9% (inactive). With CSc1ncccc1C(=O)Nc1nc2ccc(F)cc2s1 the “activity, negative = inhibition” value was 35.3% [at 102 µM] (inactive). For CCOc1ccc(N(CC)C(=O)c2cc3c(=O)oc4ccccc4c3s2)cc1, the “activity, negative = inhibition” value was 10.3% (inactive). N#C/C(=C\c1ccc(O)c(O)c1)C(=O)NCc1ccccc1 was tested, and the Potency was 5.01 µM (active) and 5.62 µM (active) and 4.74 µM (active). O=C(CNc1ccccc1N1CCCC1=O)Nc1cc(Cl)ccc1-n1cncn1 was tested, and the activity, negative = inhibition was -39.6% [at 102 µM] (inactive). In the case of CN(C)CCn1c2c(c(SCC(=O)Nc3ccccc3C(F)(F)F)nc1=O)CCCC2, the “activity, negative = inhibition” value is reported as 7.38% [at 0.501 µM] (inactive). With Cc1cc(C)c2nc(-c3ccco3)cc(C(=O)O)c2c1 the Potency was 10 µM (active). For COc1ccccc1-n1c(CNC(=O)c2ccccc2)nnc1SCC(=O)Nc1nnc(C)s1, the activity, negative = inhibition was -4.37% [at 102 µM] (inactive). For CC(=O)c1cccc(NC(=O)c2nc(-c3ccccc3)n(-c3cccc(C)c3)n2)c1, the “activity, negative = inhibition” value was -29.5% (inactive). With CCN(CC(=O)Nc1ccc(S(=O)(=O)N2CCCC2)cc1)CC(=O)Nc1cccc(OC)c1 the Potency was 31.6 µM (active). COc1cccc(CNC(=O)COC(=O)CN2C(=O)NC3(CCCCC3C)C2=O)c1 (configuration not stated) was tested, and the activity, negative = inhibition was 7.7% [at 12.7 µM] (inactive). For Oc1ccc2ccccc2c1N=Nc1nccs1, the “activity, negative = inhibition” value was 12.3% [at 0.501 µM] (inactive). With O=C(c1cccc2ccccc12)N1CCN(c2ccccc2F)CC1 the Potency was 2.82 µM (active). Nc1nnnn1/N=C/c1cccs1 was tested, and the “activity, negative = inhibition” value was -13.1% (inactive). For CSc1ccc(/C=N/N2CCN(Cc3ccccc3Cl)CC2)cc1, the Potency was 14.1 µM (active). For COc1ccc(/C=C2/SC(=O)N(CCCCCC(=O)Nc3ccccc3C(=O)O)C2=S)cc1, the Potency was 35.5 µM (active). For CN(CC(=O)NCc1ccc2c(c1)OCO2)CC(=O)Nc1ccc(F)c(F)c1F, the activity, negative = inhibition was 2.14% [at 12.7 µM] (inactive). With CS(=O)(=O)c1ccc(-c2nnc(NC(=O)c3ccc4c(c3)OCCO4)o2)cc1 the “activity, negative = inhibition” value was 44.7% (inactive). In the case of Cc1onc(-c2ccccc2Cl)c1C(=O)OCc1nnc(-c2ccccc2)o1, the “activity, negative = inhibition” value is reported as 28.6% [at 102 µM] (inactive). In the case of COc1ccc(C2C(=O)N(C3CCCCCC3)CC(=O)N2CCc2ccc(Cl)cc2)cc1OC (configuration not stated), the “activity, negative = inhibition” value is reported as -9.54% (inactive). In the case of COc1ccc(CN2CCCCC2C)cc1OC (configuration not stated), the “activity, negative = inhibition” value is reported as 4.38% [at 102 µM] (inactive). In the case of O=C(NCc1ccccc1Cl)c1ccc2c(=O)n(CC3CCCO3)c(=S)[nH]c2c1 (configuration not stated), the “activity, negative = inhibition” value is reported as 56.4% [at 102 µM] (inactive). CC(C)C(NC(=O)c1c(F)cccc1F)C(=O)NCc1ccncc1 (configuration not stated) was tested, and the activity, negative = inhibition was -32.8% [at 102 µM] (inactive). CC(Sc1ncnc2c1cnn2-c1ccccc1)C(=O)Nc1ccc(N2CCOCC2)cc1 (configuration not stated) was tested, and the “activity, negative = inhibition” value was 9% [at 0.501 µM] (inactive). Cc1ccc(S(=O)(=O)CC(=O)Nc2sc(C)c(C)c2C(N)=O)cc1 was tested, and the “activity, negative = inhibition” value was -22.4% [at 0.501 µM] (inactive). For COc1ccc(C(=O)COC(=O)CCCC(=O)Nc2cc(C(F)(F)F)ccc2Cl)cc1, the “activity, negative = inhibition” value was 2.92% (inactive). For O=C(C[n+]1cc(-c2ccc(Cl)c(Cl)c2)n2c1CCC2)c1cccs1, the “activity, negative = inhibition” value was -34.8% [at 102 µM] (inactive). For Cc1cc(C)c(/C=C2\C(=O)Nc3ccccc32)[nH]1, the Potency was 4.47 µM (active) and 16.8 µM (active) and the activity, negative = inhibition was -50.4% [at 12.7 µM] (inactive). In the case of Cc1ccc(Nc2nnc(-c3ccc(C)c(S(=O)(=O)N4CCCCC4)c3)c3ccccc23)cc1, the “activity, negative = inhibition” value is reported as 12.6% (inactive). In the case of O=C1/C(=C/c2cccs2)CCc2ccccc21, the “activity, negative = inhibition” value is reported as 10.6% [at 102 µM] (inactive). In the case of O=C1c2ccccc2C(=O)C1c1ccccc1, the Potency is reported as “inactive and 35.5 µM (active)”. With N#CCC(=O)Nc1ccc(C(=O)OCC(=O)Nc2sc3c(c2C#N)CCCC3)cc1 the Potency was 50.1 µM (active). In the case of Cc1cc(C)nc(SCC(=O)c2ccc(Cl)cc2)n1, the “activity, negative = inhibition” value is reported as 4.59% [at 102 µM] (inactive). In the case of COC(=O)c1oc2ccc(Br)cc2c1NC(C)=O, the “activity, negative = inhibition” value is reported as 3.67% (inactive). For Cc1ccc(C2CC(c3cccc(C)c3)n3nc(N)nc3N2)cc1 (configuration not stated), the “activity, negative = inhibition” value was 11.8% [at 102 µM] (inactive). With Cc1cccc(C)c1NC(=O)COC(=O)c1c(C)nn(-c2ccccc2)c1C the Potency was 11.2 µM (active).
